The values below come from PubChem BioAssay.

Each structure is given as a SMILES string. Records with an inconclusive call do not appear. Calls of active or inactive are those of the source.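 The calls were made as follows, unless noted: active = normalized viability below 100% at a tested concentration; inactive = the rest.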

A short description of assay [1]: ovarian cancer cell viability with rucaparib, profiling panel, oncology-focused library, rucaparib conditional (AID 1508598). To be noted: patient-derived ovarian cancer cells, CellTiter-Glo viability, 144 h, stronger effect = lower value. A general note: In ATP-based viability assays light output follows the ATP content of the culture.
Assay [2] in a line: growth inhibition of DIPG glioma cells, dose response, cell-based, SU-DIPG-XVII, MIPE5.0, CellTiter-Glo, qHTS (AID 1347060; cut-off not given, nearly all actives have AC50 up to about 26 µM;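 as to AC50: cells exposed to compound for 48 hours before viability readout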). To be noted: SU-DIPG-XVII viability, CellTiter-Glo ATP luminescence.
Assay [3] in a line: growth inhibition of DIPG glioma cells, dose response, cell-based, SU-DIPG-XIII, MIPE5.0, CellTiter-Glo, qHTS (AID 1347064; cut-off not given, nearly all actives have AC50 up to about 23 µM;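 as to AC50: cells exposed to compound for 48 hours before the viability read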). To be noted: SU-DIPG-XIII viability, CellTiter-Glo ATP luminescence.
Assay [4] in a line: viability loss in pontine glioma line – cell-based, SU-DIPG-XXV, MIPE5.0, CellTiter-Glo, qHTS, dose response (AID 1347065; cut-off not given, nearly all actives have AC50 up to about 26 µM;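 also: cells exposed to compound for 48 hours before ATP readout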). To be noted: CellTiter-Glo ATP luminescence.
Assay [5] is described as follows: SU-DIPG-VI glioma cell viability, MIPE4.0 library, CellTiter-Glo luminescence, qHTS (AID 1347066; cut-off not given, nearly all actives have AC50 up to about 30 µM;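 also: cells exposed to compound for 48 hours before readout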). To be noted: CellTiter-Glo ATP luminescence.
Assay [6] in a line: JHH-DIPG-1 glioma cell viability, MIPE5.0 library, CellTiter-Glo luminescence, qHTS (AID 1347067; cut-off not given, nearly all actives have AC50 up to about 26 µM;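 also: cells exposed to compound for 48 hours before readout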). To be noted: JHH-DIPG-1 glioma viability, CellTiter-Glo ATP luminescence.
A short description of assay [7]: SU-DIPG-XXV glioma cell viability, MIPE5.0 library, qHTS (AID 1347068; cut-off not given, nearly all actives have IC50 up to about 30 µM). A general note: In qHTS, concentration-response curves come from the screen itself.
The nature of assay [8]: sensitizers of A549 cells to miR-34 induction, primary screen, imaging, A549 dox-inducible miR-34, nuclei and caspase counts (AID 1347080;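 active = compounds whose cell count with miR-34 switched on is under 0.7 times the count with it off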). To be noted: A549 miR-34 inducible, Hoechst nuclei count, 48 h.
A short description of assay [9]: survival rescue of mitochondrial mutant cells in low glucose, primary screen, MELAS cybrids, Rieske KO mouse fibroblasts, CellTiter-Glo (AID 1508586;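 active = mean z-score across replicates of 1.96 or higher in either the MELAS or the Rieske mutant cell line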;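 also: z relative to plate mean and SD of compound and empty wells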).
Setting [10] is: at 0.0781 µM, OCI-P5x cells, with rucaparib 20 µM, 100% = cells with rucaparib alone.
Where [11] appears, read: at 0.0781 µM, OCI-P5x cells, without rucaparib.
Setting [12] is: at 0.313 µM, OCI-C5x cells, with rucaparib 10 µM, 100% = cells with rucaparib alone.
Where [13] appears, read: at 0.313 µM, OCI-C5x cells, without rucaparib.
[14] abbreviates: at 0.313 µM, OCI-P5x cells, with rucaparib 20 µM, 100% = cells with rucaparib alone.
The mark [15] stands for this setting: at 0.313 µM, OCI-P5x cells, without rucaparib.
The mark [16] stands for this setting: at 1.25 µM, OCI-C5x cells, with rucaparib 10 µM, 100% = cells with rucaparib alone.
[17] abbreviates: at 1.25 µM, OCI-C5x cells, without rucaparib.
[18] abbreviates: at 1.25 µM, OCI-P5x cells, with rucaparib 20 µM, 100% = cells with rucaparib alone.
[19] abbreviates: at 1.25 µM, OCI-P5x cells, without rucaparib.
The mark [20] stands for this setting: at 5 µM, OCI-C5x cells, with rucaparib 10 µM, 100% = cells with rucaparib alone.
Where [21] appears, read: at 5 µM, OCI-C5x cells, without rucaparib.
Setting [22] is: at 5 µM, OCI-P5x cells, with rucaparib 20 µM, 100% = cells with rucaparib alone.
[23] abbreviates: at 5 µM, OCI-P5x cells, without rucaparib.
Where [24] appears, read: stronger effect = lower value, cell number ratio, induced over uninduced.
The mark [25] stands for this setting: measured here: relative caspase fold change +Dox/-Dox.
Setting [26] is: measured here: total cells with miR-34 induction, stronger effect = lower value.
[27] abbreviates: measured here: total cells without miR-34 induction.
The mark [28] stands for this setting: MELAS cybrid survival, CellTiter-Glo 48 h, stronger effect = higher value.
Setting [29] is: Rieske KO mouse fibroblast survival, CellTiter-Glo 72 h.

The term viability denotes a read-out of living cells in per cent, often relative to untreated cells. On to `COCCOc1nc(-c2ccc(Cl)c(Cl)c2)n(-c2ccc(NC(=O)CCl)cc2)n1`, for which the viability in [1] (setting [10]) is 95.6% (active); in assay [1] (setting [11]) it was 97.3% (active); in assay [1] (setting [12]) it was 124% (inactive); in assay [1] (setting [13]), 112% (inactive); in assay [1] (setting [14]) it was 96.8% (active); in assay [1] (setting [15]), 90.6% (active). In addition, the viability in assay [1] (setting [16]) is 97.1% (active); in [1] (setting [17]), 112% (inactive); in [1] (setting [18]) it was 86.3% (active); in assay [1] (setting [19]), 86.9% (active); in assay [1] (setting [20]) it was 2.67% (active); in assay [1] (setting [21]), 92.5% (active). In addition, the viability in assay [1] (setting [22]) was 1.14% (active); in assay [1] (setting [23]) it was 6.27% (active).
Broadly, the AC50 is the midpoint of the concentration-response curve, whichever way the signal moves. As for `CCO[C@@H]1OC(=O)C[C@@H]1NC(=O)[C@@H]1CCCN1C(=O)[C@@H](NC(=O)c1ccc(N)c(Cl)c1)C(C)(C)C`, the AC50 in assay [2] is 23500 nM (active). The molecule was classed as inactive in assay [3], in [4], in assay [5], in assay [6] and in assay [7].
In the case of `Cc1cc(-c2ccc(CC(=O)Nc3ccc(-c4cccnc4)cc3)cc2)ccn1`, the outcome in assay [2], in assay [3], in assay [4], in [5], in assay [6] and in assay [7] was inactive. In addition, the values for the fold change in [8] (setting [24]) and in assay [8] (setting [25]) were 0.957 (inactive) and 0.839, respectively. Also, the cell count in assay [8] (setting [26]) amounted to 7810; in assay [8] (setting [27]), 8160. The z-score in assay [9] (setting [28]) was -0.327 (inactive); in assay [9] (setting [29]), -0.153.
For `CCCc1cc(C(=O)N[C@H](Cc2ccc(-c3cccc(OC(F)(F)F)c3)nc2)C(=O)N[C@@H]2CCNC2)sc1C`, the AC50 is 23500 nM (active) in [2], 16600 nM (active) in [3], 20900 nM (active) in assay [4] and 10500 nM (active) in assay [6].
As for `COc1cc(C(=O)O)ccc1NC(=O)[C@@H]1N[C@@H](CC(C)(C)C)[C@](C#N)(c2ccc(Cl)cc2F)[C@H]1c1cccc(Cl)c1F`, the AC50 in assay [2] is 6610 nM (active); in [3] it was 14800 nM (active); in [4], 9340 nM (active); in [6], 11800 nM (active).
For the molecule `CC(C)(C)NC(=O)c1cncn1C1CCN(c2ccc(-c3nnc(C(F)(F)F)o3)cn2)CC1`, the AC50 in [2] is 10500 nM (active); in [3], 5900 nM (active); in [4], 1480 nM (active).
As to `Cc1ccc2c(=O)c3cccc(CC(=O)O)c3oc2c1C`, the call in assay [2], in [3], in [4], in [5], in assay [6] and in assay [7] was inactive. Besides, the figures for the fold change in assay [8] (setting [24]) and in assay [8] (setting [25]) were 0.947 (inactive) and 1.03, respectively. In addition, the values for the cell count in assay [8] (setting [26]) and in assay [8] (setting [27]) were 6780 and 7150, respectively. The figures for the z-score in assay [9] (setting [28]) and in assay [9] (setting [29]) were -0.329 (inactive) and 0.338, respectively. Also, the viability in assay [1] (at 0.000305 µM, OCI-C5x cells, with rucaparib 10 µM, 100% = cells with rucaparib alone) is 94.7% (active); in [1] (at 0.000305 µM, OCI-C5x cells, without rucaparib), 116% (inactive); in [1] (at 0.000305 µM, OCI-P5x cells, with rucaparib 20 µM, 100% = cells with rucaparib alone), 97% (active); in [1] (at 0.000305 µM, OCI-P5x cells, without rucaparib), 97.7% (active); in [1] (at 0.00122 µM, OCI-C5x cells, with rucaparib 10 µM, 100% = cells with rucaparib alone), 105% (inactive); in assay [1] (at 0.00122 µM, OCI-C5x cells, without rucaparib), 110% (inactive). The viability in assay [1] (at 0.00122 µM, OCI-P5x cells, with rucaparib 20 µM, 100% = cells with rucaparib alone) was 102% (inactive); in assay [1] (at 0.00122 µM, OCI-P5x cells, without rucaparib) it was 101% (inactive); in assay [1] (at 0.00488 µM, OCI-C5x cells, with rucaparib 10 µM, 100% = cells with rucaparib alone), 108% (inactive); in assay [1] (at 0.00488 µM, OCI-C5x cells, without rucaparib), 116% (inactive); in assay [1] (at 0.00488 µM, OCI-P5x cells, with rucaparib 20 µM, 100% = cells with rucaparib alone), 105% (inactive); in assay [1] (at 0.00488 µM, OCI-P5x cells, without rucaparib) it was 103% (inactive). The viability in assay [1] (at 0.0195 µM, OCI-C5x cells, with rucaparib 10 µM, 100% = cells with rucaparib alone) was 113% (inactive); in assay [1] (at 0.0195 µM, OCI-C5x cells, without rucaparib), 116% (inactive); in assay [1] (at 0.0195 µM, OCI-P5x cells, with rucaparib 20 µM, 100% = cells with rucaparib alone) it was 107% (inactive); in assay [1] (at 0.0195 µM, OCI-P5x cells, without rucaparib), 111% (inactive); in assay [1] (at 0.0781 µM, OCI-C5x cells, with rucaparib 10 µM, 100% = cells with rucaparib alone), 115% (inactive); in assay [1] (at 0.0781 µM, OCI-C5x cells, without rucaparib), 114% (inactive). Moreover, the viability in [1] (setting [10]) is 110% (inactive); in assay [1] (setting [11]), 113% (inactive); in assay [1] (setting [12]) it was 116% (inactive); in assay [1] (setting [13]), 115% (inactive); in [1] (setting [14]) it was 68.4% (active); in assay [1] (setting [15]), 19.4% (active). Also, the viability in assay [1] (setting [16]) is 118% (inactive); in assay [1] (setting [17]), 127% (inactive); in assay [1] (setting [18]) it was 104% (inactive); in assay [1] (setting [19]), 112% (inactive); in assay [1] (setting [20]), 103% (inactive); in [1] (setting [21]), 123% (inactive). The viability in [1] (setting [22]) is 104% (inactive); in [1] (setting [23]) it was 122% (inactive).
For `COc1ccc(-c2cc(C(O)C3CCCCN3)c3ccccc3n2)cc1` (stereo not drawn), the AC50 in [2] was 20900 nM (active); in assay [3], 16600 nM (active); in assay [4] it was 29500 nM (active); in [6], 7420 nM (active).
As for `CC(C)(O)CS(=O)(=O)Nc1ccc2c(c1)CCN(C(=O)COc1cccnc1)C2`, the AC50 was 263 nM (active) in [2], 37.2 nM (active) in [3], 83.3 nM (active) in assay [4] and 46.8 nM (active) in assay [6].
The corresponding values for `Cc1ccc(NC(=O)c2ccc3c(c2)OCCO3)cc1NC(=O)c1ccc2nc(OCCN3CCCC3)ccc2c1` are 129 nM (active), 229 nM (active), 64.5 nM (active) and 204 nM (active).
In the same order, the values of `O=C(NOCCO)c1cc(CN2OCCCC2=O)c(F)c(F)c1Nc1ccc(I)cc1F` are 332 nM (active), 148 nM (active), 417 nM (active) and 148 nM (active).
As for `CCCCNc1ncc(-c2ccc(CN3CCOCC3)cn2)c(NC2CCC(O)CC2)n1` (stereo not drawn), the results for the AC50 in assay [2] and in assay [4] were 2570 nM (active) and 1820 nM (active), respectively. Also, the result in [3] was inactive.
For `Cc1c[nH]c2ncnc(N3CCC(CN)(C(=O)Nc4cccc(OC(=O)N(C)C)c4)CC3)c12`, in assay [2], the result was inactive. The AC50 in assay [3] is 11800 nM (active); in [4] it was 16600 nM (active).
For `O=C(NO)c1cnc(N2C[C@H]3C[C@@H]2CN3c2cc(C(F)(F)F)ccn2)nc1`, the half-maximal activity concentration (AC50) is 2630 nM (active) in [2], 1180 nM (active) in assay [3], 742 nM (active) in assay [4] and 1480 nM (active) in assay [6].
